The values below come from article PMC7862700, “An all-to-all approach to the identification of sequence-specific readers for epigenetic DNA modifications on cytosine”.

Common to all, as to assay: DAPPL (digital affinity profiling via proximity ligation, sequencing); 10 mM Tris-HCl pH 7.5, 50 mM NaCl, 1 mM DTT, 4% glycerol, room temperature, 30 min; GST-TFs on glutathione beads, 16-mer random dsDNA library, 0.1% formaldehyde crosslink after washing; high values mean tight binding
One test has as its target T1, FLI1 (Homo sapiens, UniProt Q01543 1-452).
T1 sequence: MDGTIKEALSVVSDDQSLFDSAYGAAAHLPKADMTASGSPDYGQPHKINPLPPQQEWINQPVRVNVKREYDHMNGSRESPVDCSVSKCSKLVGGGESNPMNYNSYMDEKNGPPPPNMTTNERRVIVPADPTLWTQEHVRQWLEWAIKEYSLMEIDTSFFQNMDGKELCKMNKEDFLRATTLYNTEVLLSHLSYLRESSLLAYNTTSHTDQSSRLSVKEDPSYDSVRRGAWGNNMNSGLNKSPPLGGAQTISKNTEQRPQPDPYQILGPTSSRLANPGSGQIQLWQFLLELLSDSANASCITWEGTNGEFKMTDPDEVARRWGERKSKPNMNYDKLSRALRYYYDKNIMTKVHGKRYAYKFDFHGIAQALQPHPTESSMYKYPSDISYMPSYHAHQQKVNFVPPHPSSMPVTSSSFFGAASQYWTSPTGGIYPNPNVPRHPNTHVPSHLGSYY
To be noted: protein: recombinant; tags: N-terminal GST; dsDNA, one strand shown. An outline of the steps:
(§1)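 Binding signal is given per hexamer as its read frequency for a factor divided by its frequency in the tag-only sample. GST-fused human transcription factors were expressed in yeast, captured on glutathione beads, barcoded with DNA and pooled with that sample, then incubated with 200 nmole of a 16-mer random double-stranded DNA library in Tris/NaCl/DTT/glycerol buffer for 30 min at room temperature. The pools were then washed, crosslinked, proximity-ligated, amplified by PCR and sequenced on an Illumina NextSeq500.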

Another test addresses T2, ELK1 (Homo sapiens, UniProt P19419 1-428).
T2 sequence: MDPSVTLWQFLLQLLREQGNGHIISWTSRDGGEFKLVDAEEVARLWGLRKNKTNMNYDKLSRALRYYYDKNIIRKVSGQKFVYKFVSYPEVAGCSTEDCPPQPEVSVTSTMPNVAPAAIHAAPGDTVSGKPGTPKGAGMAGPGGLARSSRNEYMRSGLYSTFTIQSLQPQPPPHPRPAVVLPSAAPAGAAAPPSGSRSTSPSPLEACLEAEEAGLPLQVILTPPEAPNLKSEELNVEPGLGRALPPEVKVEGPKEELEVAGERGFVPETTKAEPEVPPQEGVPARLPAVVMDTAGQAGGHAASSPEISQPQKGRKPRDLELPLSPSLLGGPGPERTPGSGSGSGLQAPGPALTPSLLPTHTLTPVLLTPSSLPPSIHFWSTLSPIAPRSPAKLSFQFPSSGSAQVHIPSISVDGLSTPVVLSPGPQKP
The settings on record: protein: recombinant; tags: N-terminal GST; dsDNA, one strand shown. A digest of the protocol:
as §1

Another test has as its target T3, GABPA (Homo sapiens, UniProt Q06546 1-454).
T3 sequence: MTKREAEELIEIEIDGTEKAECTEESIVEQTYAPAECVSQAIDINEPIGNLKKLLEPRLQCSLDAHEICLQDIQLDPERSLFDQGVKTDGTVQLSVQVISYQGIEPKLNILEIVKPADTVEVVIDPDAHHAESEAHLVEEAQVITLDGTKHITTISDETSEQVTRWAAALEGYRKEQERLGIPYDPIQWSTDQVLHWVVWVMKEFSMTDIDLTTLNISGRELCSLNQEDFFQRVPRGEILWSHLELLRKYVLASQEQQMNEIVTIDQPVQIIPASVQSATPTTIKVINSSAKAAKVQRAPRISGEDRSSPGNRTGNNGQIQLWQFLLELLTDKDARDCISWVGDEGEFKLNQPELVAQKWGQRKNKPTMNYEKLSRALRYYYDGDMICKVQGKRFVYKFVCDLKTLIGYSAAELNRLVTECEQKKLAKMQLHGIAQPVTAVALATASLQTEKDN
The settings on record: protein: recombinant; tags: N-terminal GST; dsDNA, one strand shown. An outline of the steps:
as §1

The next test addresses T4, ERG (Homo sapiens, UniProt P11308 1-479).
T4 sequence: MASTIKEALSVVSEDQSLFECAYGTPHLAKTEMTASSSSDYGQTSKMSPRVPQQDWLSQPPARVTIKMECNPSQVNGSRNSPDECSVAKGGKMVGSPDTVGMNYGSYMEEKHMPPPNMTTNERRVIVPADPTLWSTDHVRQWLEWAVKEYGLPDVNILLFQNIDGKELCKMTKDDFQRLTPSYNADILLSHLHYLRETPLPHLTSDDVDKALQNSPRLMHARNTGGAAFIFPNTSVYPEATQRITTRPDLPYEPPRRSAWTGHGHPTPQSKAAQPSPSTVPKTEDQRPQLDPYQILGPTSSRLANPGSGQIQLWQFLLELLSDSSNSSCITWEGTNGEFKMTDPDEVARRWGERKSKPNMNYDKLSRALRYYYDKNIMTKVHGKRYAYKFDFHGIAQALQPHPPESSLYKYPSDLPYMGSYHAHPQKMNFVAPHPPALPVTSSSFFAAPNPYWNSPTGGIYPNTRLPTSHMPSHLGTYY
To be noted: protein: recombinant; tags: N-terminal GST; dsDNA, one strand shown. A digest of the protocol: as §1

Another test addresses ELF1 (Homo sapiens, UniProt P32519 1-619). To be noted: protein: recombinant; tags: N-terminal GST; dsDNA, one strand shown. An outline of the steps: as §1
The next test concerns the target T5, EHF (Homo sapiens, UniProt Q9NZC4 1-300).
T5 sequence: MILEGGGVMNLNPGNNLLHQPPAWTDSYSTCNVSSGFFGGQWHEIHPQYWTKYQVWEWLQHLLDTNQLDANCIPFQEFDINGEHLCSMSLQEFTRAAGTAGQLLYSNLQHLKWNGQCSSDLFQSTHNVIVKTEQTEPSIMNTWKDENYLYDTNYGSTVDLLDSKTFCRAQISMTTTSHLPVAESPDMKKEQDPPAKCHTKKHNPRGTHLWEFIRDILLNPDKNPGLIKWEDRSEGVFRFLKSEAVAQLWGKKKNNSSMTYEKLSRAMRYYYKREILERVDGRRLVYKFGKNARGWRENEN
To be noted: protein: recombinant; tags: N-terminal GST; dsDNA, one strand shown. A digest of the protocol:
as §1

In another test the target is SPI1 (Homo sapiens, UniProt P17947 1-270). To be noted: protein: recombinant; tags: N-terminal GST; dsDNA, one strand shown. A digest of the protocol: as §1
Another test deals with SPIB (Homo sapiens, UniProt Q01892 1-262). To be noted: protein: recombinant; tags: N-terminal GST; dsDNA, one strand shown. A digest of the protocol: as §1
Another test addresses T6, FEV (Homo sapiens, UniProt Q99581 1-238).
T6 sequence: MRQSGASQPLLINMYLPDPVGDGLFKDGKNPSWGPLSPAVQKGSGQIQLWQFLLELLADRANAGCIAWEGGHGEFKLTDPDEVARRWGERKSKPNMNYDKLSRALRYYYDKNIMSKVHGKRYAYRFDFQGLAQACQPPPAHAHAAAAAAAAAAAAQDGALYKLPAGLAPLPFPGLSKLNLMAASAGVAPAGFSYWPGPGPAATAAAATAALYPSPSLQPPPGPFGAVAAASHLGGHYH
The settings on record: protein: recombinant; tags: N-terminal GST; dsDNA, one strand shown. An outline of the steps:
as §1

The target of another test is ETV5 (Homo sapiens, UniProt P41161 1-510). To be noted: protein: recombinant; tags: N-terminal GST; dsDNA, one strand shown. An outline of the steps:
as §1

A further test deals with HSF1 (Homo sapiens, UniProt Q00613 1-529). The settings on record: protein: recombinant; tags: N-terminal GST; chain copies: 3; dsDNA, one strand shown. A digest of the protocol: as §1
A further test addresses ELF4 (Homo sapiens, UniProt Q99607 1-663). To be noted: protein: recombinant; tags: N-terminal GST; dsDNA, one strand shown. An outline of the steps: as §1
For a further test, the target named is T7, ELK4 (Homo sapiens, UniProt P28324-2 1-405).
T7 sequence: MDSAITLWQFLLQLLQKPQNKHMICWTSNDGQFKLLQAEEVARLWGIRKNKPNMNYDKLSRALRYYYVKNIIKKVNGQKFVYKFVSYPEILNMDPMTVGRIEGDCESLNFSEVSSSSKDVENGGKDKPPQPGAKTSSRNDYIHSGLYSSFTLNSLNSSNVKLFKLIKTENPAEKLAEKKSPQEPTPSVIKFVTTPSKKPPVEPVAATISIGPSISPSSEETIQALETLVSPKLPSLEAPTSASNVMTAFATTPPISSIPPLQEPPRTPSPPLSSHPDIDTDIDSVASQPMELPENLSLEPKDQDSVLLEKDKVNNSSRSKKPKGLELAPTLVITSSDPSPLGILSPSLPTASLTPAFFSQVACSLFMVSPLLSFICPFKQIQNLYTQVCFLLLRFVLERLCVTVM
The settings on record: protein: recombinant; tags: N-terminal GST; dsDNA, one strand shown. A digest of the protocol:
as §1

Another test concerns the target T8, ELF3 (Homo sapiens, UniProt P78545 1-371).
T8 sequence: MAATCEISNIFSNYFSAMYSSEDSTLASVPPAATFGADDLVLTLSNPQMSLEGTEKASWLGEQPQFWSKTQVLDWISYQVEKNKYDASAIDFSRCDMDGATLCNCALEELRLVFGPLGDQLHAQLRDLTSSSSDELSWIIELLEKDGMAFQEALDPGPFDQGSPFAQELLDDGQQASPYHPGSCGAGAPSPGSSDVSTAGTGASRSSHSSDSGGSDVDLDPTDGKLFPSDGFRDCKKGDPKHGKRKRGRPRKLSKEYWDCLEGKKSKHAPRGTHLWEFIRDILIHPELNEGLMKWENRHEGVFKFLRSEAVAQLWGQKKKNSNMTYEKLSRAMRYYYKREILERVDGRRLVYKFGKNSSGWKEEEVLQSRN
The settings on record: protein: recombinant; tags: N-terminal GST; dsDNA, one strand shown. An outline of the steps: as §1

The target of the next test is CRX (Homo sapiens, UniProt O43186 1-299). To be noted: protein: recombinant; tags: N-terminal GST; dsDNA, one strand shown. An outline of the steps:
as §1

The next test addresses ETV1 (Homo sapiens, UniProt P50549 1-477). The settings on record: protein: recombinant; tags: N-terminal GST; dsDNA, one strand shown. A digest of the protocol: as §1

CRX, sequence (O43186 whole entry): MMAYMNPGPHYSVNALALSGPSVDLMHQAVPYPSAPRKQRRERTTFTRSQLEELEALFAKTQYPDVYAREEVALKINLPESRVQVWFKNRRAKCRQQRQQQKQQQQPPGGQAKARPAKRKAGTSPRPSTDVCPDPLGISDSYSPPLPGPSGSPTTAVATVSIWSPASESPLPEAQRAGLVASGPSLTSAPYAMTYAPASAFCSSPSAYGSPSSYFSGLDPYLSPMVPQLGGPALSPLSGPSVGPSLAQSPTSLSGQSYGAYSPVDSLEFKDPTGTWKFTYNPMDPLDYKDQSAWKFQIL
SPIB, sequence (Q01892 whole entry): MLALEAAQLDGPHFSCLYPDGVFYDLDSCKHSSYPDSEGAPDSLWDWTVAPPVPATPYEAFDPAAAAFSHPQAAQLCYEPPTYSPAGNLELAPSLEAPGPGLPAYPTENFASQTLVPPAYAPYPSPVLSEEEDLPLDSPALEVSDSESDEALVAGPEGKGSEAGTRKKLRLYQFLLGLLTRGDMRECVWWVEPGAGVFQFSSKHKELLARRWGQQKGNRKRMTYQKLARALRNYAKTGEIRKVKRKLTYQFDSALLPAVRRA
ETV1, sequence (P50549 whole entry): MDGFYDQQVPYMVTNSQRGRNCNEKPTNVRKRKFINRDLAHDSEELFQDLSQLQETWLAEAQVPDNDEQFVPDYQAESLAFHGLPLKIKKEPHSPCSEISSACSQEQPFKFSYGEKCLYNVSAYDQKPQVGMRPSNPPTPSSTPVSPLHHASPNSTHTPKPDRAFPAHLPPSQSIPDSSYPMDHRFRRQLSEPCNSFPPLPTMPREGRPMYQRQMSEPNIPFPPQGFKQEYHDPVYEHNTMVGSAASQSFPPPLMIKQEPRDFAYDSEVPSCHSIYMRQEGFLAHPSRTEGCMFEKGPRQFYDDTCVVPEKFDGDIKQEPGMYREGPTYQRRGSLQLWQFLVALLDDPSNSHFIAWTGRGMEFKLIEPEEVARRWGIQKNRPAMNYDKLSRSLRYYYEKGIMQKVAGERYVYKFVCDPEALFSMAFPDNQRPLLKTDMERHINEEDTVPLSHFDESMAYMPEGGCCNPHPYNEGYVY
ETV5, sequence (P41161 whole entry): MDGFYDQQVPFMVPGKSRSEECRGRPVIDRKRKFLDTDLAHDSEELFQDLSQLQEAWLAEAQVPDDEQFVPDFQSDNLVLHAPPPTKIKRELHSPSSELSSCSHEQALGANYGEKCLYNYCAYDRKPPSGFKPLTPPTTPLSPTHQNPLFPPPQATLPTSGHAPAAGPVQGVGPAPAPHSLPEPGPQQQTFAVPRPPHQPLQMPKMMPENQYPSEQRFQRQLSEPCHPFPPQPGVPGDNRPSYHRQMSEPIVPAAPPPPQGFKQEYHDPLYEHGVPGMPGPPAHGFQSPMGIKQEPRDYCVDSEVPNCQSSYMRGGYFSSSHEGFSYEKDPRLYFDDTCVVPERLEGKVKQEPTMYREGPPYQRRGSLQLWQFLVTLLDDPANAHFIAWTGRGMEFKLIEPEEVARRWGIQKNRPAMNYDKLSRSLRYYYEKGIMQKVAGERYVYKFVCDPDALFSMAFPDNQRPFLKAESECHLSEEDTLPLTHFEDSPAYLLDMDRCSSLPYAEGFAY
HSF1, sequence (Q00613 whole entry): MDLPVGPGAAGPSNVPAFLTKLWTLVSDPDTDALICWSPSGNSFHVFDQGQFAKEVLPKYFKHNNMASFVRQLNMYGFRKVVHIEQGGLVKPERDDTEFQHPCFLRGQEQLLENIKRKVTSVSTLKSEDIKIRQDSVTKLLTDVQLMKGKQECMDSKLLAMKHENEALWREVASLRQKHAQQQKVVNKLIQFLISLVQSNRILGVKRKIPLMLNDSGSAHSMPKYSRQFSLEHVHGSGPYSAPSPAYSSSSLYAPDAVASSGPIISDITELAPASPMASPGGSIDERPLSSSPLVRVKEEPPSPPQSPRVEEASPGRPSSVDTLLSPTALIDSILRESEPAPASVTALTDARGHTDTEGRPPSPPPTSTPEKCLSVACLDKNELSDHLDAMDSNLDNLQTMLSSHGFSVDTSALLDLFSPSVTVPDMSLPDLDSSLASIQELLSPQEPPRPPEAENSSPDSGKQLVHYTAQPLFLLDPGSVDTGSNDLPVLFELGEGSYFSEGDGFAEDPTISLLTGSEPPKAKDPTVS
ELF1, sequence (P32519 whole entry): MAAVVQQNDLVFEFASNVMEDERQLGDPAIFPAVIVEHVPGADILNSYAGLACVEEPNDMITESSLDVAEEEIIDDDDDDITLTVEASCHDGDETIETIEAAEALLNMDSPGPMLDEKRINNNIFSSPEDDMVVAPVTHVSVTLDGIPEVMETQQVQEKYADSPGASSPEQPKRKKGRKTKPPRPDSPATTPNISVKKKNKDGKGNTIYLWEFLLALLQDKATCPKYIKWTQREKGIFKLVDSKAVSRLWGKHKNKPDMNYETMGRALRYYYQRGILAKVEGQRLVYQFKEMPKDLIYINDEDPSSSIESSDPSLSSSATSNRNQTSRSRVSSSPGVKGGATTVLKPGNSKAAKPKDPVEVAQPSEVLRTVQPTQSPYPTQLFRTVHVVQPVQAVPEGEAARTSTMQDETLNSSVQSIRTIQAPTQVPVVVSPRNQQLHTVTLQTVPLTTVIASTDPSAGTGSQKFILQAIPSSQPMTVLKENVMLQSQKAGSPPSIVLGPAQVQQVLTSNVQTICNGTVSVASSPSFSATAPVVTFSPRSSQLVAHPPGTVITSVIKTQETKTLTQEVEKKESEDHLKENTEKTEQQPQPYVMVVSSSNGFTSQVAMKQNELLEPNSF
ELF4, sequence (Q99607 whole entry): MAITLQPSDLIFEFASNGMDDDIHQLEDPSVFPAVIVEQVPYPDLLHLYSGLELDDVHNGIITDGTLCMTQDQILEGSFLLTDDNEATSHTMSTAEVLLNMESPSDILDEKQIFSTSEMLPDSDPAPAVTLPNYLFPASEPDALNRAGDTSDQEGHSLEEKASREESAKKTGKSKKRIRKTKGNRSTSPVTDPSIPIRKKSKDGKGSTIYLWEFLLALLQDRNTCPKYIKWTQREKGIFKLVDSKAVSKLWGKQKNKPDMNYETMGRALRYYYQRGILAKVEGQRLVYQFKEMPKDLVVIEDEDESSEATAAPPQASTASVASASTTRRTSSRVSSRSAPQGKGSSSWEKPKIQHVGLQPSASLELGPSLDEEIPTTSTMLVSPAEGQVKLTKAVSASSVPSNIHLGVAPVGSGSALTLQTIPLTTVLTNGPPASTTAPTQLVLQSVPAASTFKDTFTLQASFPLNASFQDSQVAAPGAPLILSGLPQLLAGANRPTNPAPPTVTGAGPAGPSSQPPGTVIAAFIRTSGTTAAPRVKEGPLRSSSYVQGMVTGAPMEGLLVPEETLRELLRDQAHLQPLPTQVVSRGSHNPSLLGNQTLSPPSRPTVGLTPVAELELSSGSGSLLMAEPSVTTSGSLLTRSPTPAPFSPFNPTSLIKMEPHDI

On to GGTAAT, for which the binding signal with FLI1 was 1.15 fold enrichment (6-mer frequency, TF over GST control); with ELK1 it was 1.1 fold enrichment (6-mer frequency, TF over GST control); in the test with GABPA, 1.22 fold enrichment (6-mer frequency, TF over GST control); in the test with ERG, 1.08 fold enrichment (6-mer frequency, TF over GST control); with ELF1, 1.17 fold enrichment (6-mer frequency, TF over GST control); with EHF, 1.2 fold enrichment (6-mer frequency, TF over GST control). The binding signal in the test with SPI1 was 1.04 fold enrichment (6-mer frequency, TF over GST control); with SPIB it was 1.11 fold enrichment (6-mer frequency, TF over GST control); in the test with FEV, 1.09 fold enrichment (6-mer frequency, TF over GST control); with ETV5 it was 1.13 fold enrichment (6-mer frequency, TF over GST control); in the test with HSF1, 1.27 fold enrichment (6-mer frequency, TF over GST control); in the test with ELF4, 1.08 fold enrichment (6-mer frequency, TF over GST control). The binding signal with ELK4 was 1.21 fold enrichment (6-mer frequency, TF over GST control); in the test with ELF3, 1.17 fold enrichment (6-mer frequency, TF over GST control); with CRX, 1.76 fold enrichment (6-mer frequency, TF over GST control); with ETV1, 1.19 fold enrichment (6-mer frequency, TF over GST control).
